Data from PubChem BioAssay (Tox21).
Results filed as inconclusive are left out. A call without a number means that no potency is given here. Active and inactive are the calls of the source. Calls follow the shape of the full dose curve.
Potency is read from the fitted curve at half-maximal effect.

These compounds were tested against Retinoic acid receptor RXR-alpha (Homo sapiens) (UniProt P19793) (assay: qHTS assay to identify small molecule agonists of the RXR signaling pathway (AID 1159527; also: nearly all actives have a fitted effect of over 35% in size)). Settings: HEK293T RXRa-UAS-bla, beta-lactamase ratio, 16 h; series mostly up to 76.8 µM.
Retinoic acid receptor RXR-alpha (Homo sapiens), sequence (P19793 whole entry, looked up): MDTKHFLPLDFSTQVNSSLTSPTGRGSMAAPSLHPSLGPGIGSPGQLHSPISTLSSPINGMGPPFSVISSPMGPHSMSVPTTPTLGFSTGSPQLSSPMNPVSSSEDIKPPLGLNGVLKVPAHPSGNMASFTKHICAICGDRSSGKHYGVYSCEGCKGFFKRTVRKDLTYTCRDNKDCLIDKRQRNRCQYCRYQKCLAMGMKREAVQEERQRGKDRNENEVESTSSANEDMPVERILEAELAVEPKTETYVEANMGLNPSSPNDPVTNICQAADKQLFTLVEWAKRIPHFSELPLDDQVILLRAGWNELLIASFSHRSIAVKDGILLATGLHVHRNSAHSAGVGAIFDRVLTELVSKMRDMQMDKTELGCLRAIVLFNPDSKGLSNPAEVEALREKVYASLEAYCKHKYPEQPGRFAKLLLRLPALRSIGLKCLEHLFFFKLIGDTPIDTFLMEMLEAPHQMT
From the text: U.S. Tox21 Program National Center for Advancing Translational Sciences [NCATS] NIH Chemical Genomics Center [NCGC] U.S. Environmental Protection Agency [EPA] National Institutes of Environmental Health Sciences [NIEHS] National Toxicology Program [NTP] U.S. Food and Drug Administration [FDA] Tox21 Assay Overview: The Retinoid X receptor (RXR), a nuclear hormone receptor expressed in liver, spleen, placenta, epidermis, central nervous system. These receptors are able to form homo and heterodimers with other nuclear receptors and due to this heterodimerizing ability, RXR functions as master regulators producing diverse physiological effects. Three subtypes of RXR exist; alpha, beta and gamma. Retinoid X receptor alpha (RXR-alpha) has potential roles in metabolic signaling pathways, skin alopecia, dermal cysts, cardiac development, insulin sensitization etc. Therefore screening environmental chemicals on RXR-alpha signaling can be used for the studies focused on such therapeutic applications. For quantification of RXR-alpha ligands signaling, GeneBLAzer RXR alpha-UAS-bla HEK 293T (Life Technologies, Carlsbad, CA) cells containing a beta-lactamase reporter-gene under control of Retinoid X receptor-alpha response element were used to screen Tox21 10K library.
Tox21 Assay Protocol Summary: RXR-alpha HEK 293T cells were dispensed at 2,000 cells/6 uL of assay medium containing 2% charcoal-stripped FBS using a Multidrop Combi (ThermoFisher Scientific, Waltham, MA) dispenser. The assay was performed in black wall/clear-bottom 1536-well plates (Greiner Bio-One North America Inc. Monroe, NC). 9-cis retinoic acid was used as a positive control in the agonist mode screen. After the assay plates were incubated at 37 C and 5% CO2 for 5 hr, 23 nL of compounds dissolved in DMSO, positive controls or DMSO only were transferred to the assay plate by a Pintool station (Kalypsys, San Diego, CA). The assay plates were incubated at 37 C and 5% CO2 for 16 hr. One uL of LiveBLAzer B/G FRET substrate (Life Technologies) was added using a Flying Reagent Dispenser (Aurora Discovery, San Diego, CA) and the plates were incubated at room temperature for 2 hr. Fluorescence intensity (405 nm excitation, 460/530 nm emission) was measured using an Envision plate reader (PerkinElmer, Shelton, CT).
For C#CCOC(=O)[C@@H](C)Oc1ccc(Oc2ncc(Cl)cc2F)cc1, the Potency was “inactive”.
For CCOC(=O)C1=NN(c2ccccc2)C(=O)C1, the Potency was “inactive”.
For CCCCOc1cc(C(=O)OCCN(CC)CC)ccc1N, the Potency was “inactive”.
In the case of O=c1[nH]cnc2ccccc12, the Potency is reported as “inactive”.
In the case of Oc1ccc(Sc2ccc(O)cc2)cc1, the Potency is reported as “inactive”.
For CCCCOC(=O)/C=C\C(=O)OCCCC, the Potency was “inactive”.
With CC(C)NCC(O)c1cc(O)cc(O)c1 (stereo not given) the Potency was “inactive”.
For CNCC[C@@H](Oc1ccccc1C)c1ccccc1, the Potency was “inactive”.
With CC[C@H](C)[C@H](N)C(=O)O the Potency was “inactive”.
CCN(CC)C(C)CN1c2ccccc2Sc2ccccc21 (stereo not given) was tested, and the Potency was “inactive”.
In the case of CC(=O)O[C@H]1C[C@@H]2CC[C@@H]3[C@H](CC[C@@]4(C)[C@H]3C[C@H]([N+]3(C)CCCCC3)[C@@H]4OC(C)=O)[C@@]2(C)C[C@@H]1N1CCCCC1, the Potency is reported as “inactive”.
For C=Cc1c(C)c2cc3[nH]c(cc4nc(cc5nc(cc1[nH]2)C(C)=C5CCC(=O)O)C(CCC(=O)O)=C4C)c(C)c3C=C, the Potency was “inactive”.
With O=C(O)[C@@H]1[C@H]2C[C@H]3c4[nH]c5ccccc5c4CCN3C[C@@H]2CC[C@@H]1O the Potency was “inactive”.
For CC(=O)SCc1ccco1, the Potency was “inactive”.
For CC(=O)c1c(C)c([N+](=O)[O-])c(C(C)(C)C)c([N+](=O)[O-])c1C, the Potency was 21.9 µM (active).
With Oc1ccc(O)c2c(O)cccc12 the Potency was “inactive”.
In the case of C=C(C)C(=O)OC(C)C, the Potency is reported as “inactive”.
In the case of Cc1c(Cn2ccnc2)c2ccccc2n1CCC(=O)O, the Potency is reported as “inactive”.
With Cc1cccc(C(C)(C)C)c1O the Potency was “inactive”.
With CCCCCC/C=C/C=O the Potency was “inactive”.
For C=C(C)C(=O)OCCOc1ccccc1, the Potency was “inactive”.
CCCCCOC(=O)c1ccc(O)cc1 was tested, and the Potency was “inactive”.
With CN(C)CC[C@@H](c1ccc(Br)cc1)c1ccccn1 the Potency was “inactive”.
O=C(C(=O)c1ccc(Br)cc1)c1ccc(Br)cc1 was tested, and the activation was -4.31% [at 15.8 µM] (inactive).
CCOC(=O)CC(=O)c1cc(F)c(Cl)nc1Cl was tested, and the Potency was “inactive”.
With CN(C)CCCOc1nn(Cc2ccccc2)c2ccccc12 the Potency was “inactive”.
In the case of CN(C(=O)CCCOc1ccc2[nH]c(=O)ccc2c1)C1CCCCC1, the Potency is reported as “inactive”.
With CC(C)c1ccccc1C(C)C the Potency was “inactive”.
In the case of CC(=O)N(CC(=O)N(C)C)c1ccccc1, the Potency is reported as “inactive”.
For Cc1ccc(O)c([C@H](CCN(C(C)C)C(C)C)c2ccccc2)c1, the Potency was “inactive”.
In the case of CCN(CC)CCNC(C(=O)OCCC(C)C)c1ccccc1 (stereo not given), the Potency is reported as “inactive”.
With O=C(/C=C/c1ccc(O)c(O)c1)O[C@@H]1C[C@](O)(C(=O)O)C[C@@H](O)[C@H]1O the Potency was “inactive”.
For CCCCCCCC/C=C\CCCCCCCC(N)=O, the Potency was “inactive”.
In the case of CCCCCCCCC(CO)CCCCCC (stereo not given), the Potency is reported as “inactive”.
With NCCCN(CCO)CCO the Potency was “inactive”.
For Cc1cc(C)c(S(=O)(=O)O)cc1N=Nc1cc(S(=O)(=O)O)c2ccccc2c1O, the Potency was “inactive”.
For C=CC[N+]1([C@H]2C[C@H]3[C@@H]4CC[C@H]5C[C@H](OC(C)=O)[C@@H](N6CCCCC6)C[C@]5(C)[C@H]4CC[C@]3(C)[C@H]2OC(=O)CC)CCCCC1, the Potency was “inactive”.
For CCN(CCO)CCCC(C)Nc1ccnc2cc(Cl)ccc12 (stereo not given), the activation was 7.66% [at 6.98 µM] (inactive).
For CN1CCC[C@@H]1c1cccnc1, the Potency was “inactive”.
With CN1CCC(OC(c2ccccc2)c2ccccc2)CC1 the Potency was “inactive”.
